# Measurements taken from PubChem BioAssay AID2069 (Sanford-Burnham Center for Chemical Genomics, 2009).
# Among all 1,200 compounds or so, about 210 (18%) were called active. Only a sample is shown. Values without a mark were called inactive. Rule as the data show it: active = inhibition above about 30%; inactive = the rest.
# Assay: HTRF signal interference by compounds, confirmation, artefact control for SUMOylation inhibitor project, biochemical, uHTS (AID 2069)
# Conditions: HTRF interference counterscreen, fluorescence, at 35 µM, stronger effect = higher value
row,Compound,inhibition
1,Cc1ccc(C2Nc3cccc4cccc(c34)N2)s1,-32.4%
2,CC(=O)c1ccc2cccc3c2c1N=CN3C,-3.4%
3,CSc1nnc(SCc2nc3sc(C(=O)O)c(C)c3c(=O)[nH]2)s1,31.2% (active)
4,Cc1cccc(NC(=O)/C(C#N)=C/c2cn(CC(=O)NCc3ccco3)c3ccccc23)c1C,13.7%
5,COc1cc2c(C#N)c(N3CCN(C)CC3)nc(N)c2c(N)n1,43.2% (active)
6,CCN(CC)S(=O)(=O)c1ccc(C)c(NC(=O)CSc2ncc(C(F)(F)F)cc2Cl)c1,-6.95%
7,COc1ccccc1CCNC(=O)CSc1ccc(-c2ccco2)nn1,14.2%
8,CCc1ccc(OCC(=O)N/N=C2\CC(=O)c3ccccc32)cc1,-2.45%
9,Fc1ccc(NC(=S)Nc2ccc3nccnc3c2)cc1,7.9%
10,Nc1c(C(=O)Nc2ccc(F)cc2)sc2nc(-c3ccco3)ccc12,47% (active)
11,CC1CCCN(C2=C(NS(=O)(=O)c3ccc(Br)cc3)C(=O)c3ccccc3C2=O)C1 (configuration not stated),-7.35%
12,CCCN(CC1CC1)c1nc(N)c2c(N)nc(OC)cc2c1C#N,10.2%
13,Cc1sc2nc3ccc(NCc4ccco4)nn3c(=O)c2c1C,44.4% (active)
14,S=c1[nH]nc(-c2ccc(Cl)cc2)n1/N=C/C=C/c1ccco1,-4.3%
15,CC(C)Cn1c(N)c(C(=O)NCC2CCCO2)c2nc3ccccc3nc21 (configuration not stated),34% (active)
16,COc1ccc(OC)c(S(=O)(=O)NCCc2cn3ccsc3n2)c1,-8.15%
17,COc1ccc2oc(=O)c(/C(C)=N/NC(=O)c3ccncc3)cc2c1,18.8%
18,O=C1C(C2=NC(c3ccccn3)C3C(=O)N(c4ccc(Cl)cc4Cl)C(=O)C23)=C(O)c2ccccc21 (configuration not stated),2.95%
19,Cc1ccc(-c2nc3cc(N)ccc3o2)cc1,55.7% (active)
20,CCOc1ccc(N2CC(C(=O)NCc3ccc(F)cc3)CC2=O)cc1 (configuration not stated),34.9% (active)
21,O=C(Nc1ccc2oc(=O)ccc2c1)c1ccc(-c2cccc(Cl)c2)o1,12.1%

row,Compound,inhibition
1,O=C(Cn1nnc2ccccc21)NCc1ccccc1,-8.55%
2,CCOC(=O)COc1nc(-c2ccco2)cc(-c2ccco2)c1C#N,22.2%
3,COc1ccc(NC(=S)Nc2ccc3nsnc3c2)cc1,15.8%
4,CC1=NN(c2ccc(C)cc2C)C(=O)C1C(c1cccc(O)c1)C1C(=O)N(c2ccc(C)cc2C)N=C1C (configuration not stated),-2.1%
5,CN(C)CCCn1c(N)c(C#N)c2nc3ccccc3nc21,39.2% (active)
6,CCOc1ccc(/C=N/NC(=O)c2cc(-c3ccco3)nc3ccccc23)cc1,15.3%
7,COc1c(C)oc2cc(O)ccc2c1=O,41% (active)
8,CC(C)CNC1=CC(=O)CC(c2ccco2)C1 (configuration not stated),-0.9%
9,O=C(/C=C/c1cccs1)Nc1scc(-c2ccccc2)c1C(=O)O,26.6%
10,CN(C(=S)Nc1cccnc1)c1ccc(O)cc1,5.3%
11,Cc1ccc2[nH]c3c(c2c1)CN(C(=O)CN1CCN(c2cccc(C)c2C)CC1)CC3,12.8%
12,O=C(/C=C/c1ccco1)NC(=S)NNC(=O)c1ccco1,-18.9%
13,CCCCn1c(NC(=O)c2ccc(Br)o2)c(S(=O)(=O)c2ccccc2)c2nc3ccccc3nc21,1.65%
14,CCCC(=O)NC(=S)Nc1cccc2c(O)cccc12,11.1%
15,Cc1cc(=O)n2[nH]c(N)c(N=Nc3ccccc3)c2n1,-13.8%
16,O=C1C=C(NCc2ccccc2)c2ccccc2C1=O,-1.95%
17,COc1cc(OC)c(/C=N/NC(=O)c2ccc(NC(C)=O)cc2)cc1Br,23.1%
18,Cc1c(C(=O)c2ccc(F)cc2F)c2ccccn2c1CCC#N,17.8%
19,COc1cc(OC)c2c(O)c3c(c(-c4c5c(c(O)c6c(OC)cc(OC)cc46)CO[C@@H](C)[C@H]5O)c2c1)[C@H](O)[C@H](C)OC3,11%
20,N#Cc1c(-c2cccs2)nc(SCc2ccc(Cl)cc2)[nH]c1=O,21.6%
21,CCCCN1Cc2c(nc3cc(-c4ccco4)[nH]n3c2=O)C1=O,31.7% (active)

row,Compound,inhibition
1,CN(C)c1cc(N/N=C/c2ccc(Cl)cc2)nc(N(C)C)n1,7%
2,O=[N+]([O-])c1ccc(O)c(C=Nc2cccc3ncccc23)c1,4.3%
3,Oc1ccc2ccccc2c1C=Nc1ccc(Cl)cn1,37.1% (active)
4,O=C(Cc1cc(=O)oc2cc(O)ccc12)NCC1CCC(C(=O)O)CC1 (configuration not stated),44.1% (active)
5,CCN(CC)S(=O)(=O)c1ccc(O)c(NC(=O)c2cc(-c3cc(OC)c(OC)c(OC)c3)nc3ccccc23)c1,16.9%
6,COC1=C(Nc2ccccc2)C(=O)c2ccccc2C1=O,-14.2%
7,S=c1[nH]nc(-c2cc(-c3ccco3)[nH]n2)n1-c1ccccc1Cl,0.75%
8,O=[N+]([O-])c1ccc(C=Nc2ccc(Cl)c([N+](=O)[O-])c2)s1,6.5%
9,Oc1ccc(C=Nc2cccc3ccccc23)c(O)c1,0.55%
10,Cc1ccc(/C=C2\SC(=S)N(/N=C/c3cc([N+](=O)[O-])ccc3O)C2=O)o1,-7.65%
11,O=C(N/N=C/c1ccc(Cl)cc1)c1nc2ccc([N+](=O)[O-])cc2c(=O)[nH]1,8.95%
12,COc1ccc(/C=C2/SC(=S)N(c3ccc(S(=O)(=O)Nc4nccs4)cc3)C2=O)cc1,-18%
13,CCOC(=O)CCc1c(C)c(C#N)c2[nH]c3ccccc3n2c1=O,2.5%
14,CCc1cc(=O)oc2c3c(cc(OCC(=O)NCCCCCC(=O)O)c12)OC(C)(C)CC3,29.8%
15,COc1ccc2c(c1)CC/C(=C\C=C\c1ccccc1)C2=O,6.1%
16,Fc1ccc(-c2ccnc3nc(N4CCOCC4)nn23)cc1,32.5% (active)
17,O=[N+]([O-])c1ccc(C=Nc2cccc3ccccc23)s1,5.6%
18,N#Cc1c(N2CCCCC2)nc(N)c2c(N)nc(SCC(=O)O)cc12,14.9%
19,CCOC(=O)N1CCC(c2cc(=O)n(-c3ccccc3)[nH]2)CC1,2.2%
20,Cc1[nH][nH]c(=O)c1C(c1ccc(-c2ccc(C(=O)O)cc2)o1)c1c(C)[nH][nH]c1=O,0.5%
